For ten compounds, growth inhibition results are on record in PubChem BioAssay (NCI).

The nature of assay [1]: NCI Yeast Anticancer Drug Screen. Data for the rad50 strain (AID 155).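 Note: 0% = growth of vehicle-only cultures of the same strain.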 As to conditions: S. cerevisiae rad50 strain growth inhibition, stronger effect = higher value. Put shortly:
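Yeast carrying a defined DNA repair defect were exposed to test compounds, and growth was compared with vehicle-treated controls to give percent inhibition.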

Assay [2] can be described thus: NCI Yeast Anticancer Drug Screen. Data for the mec2-1 strain (AID 157). As to conditions: S. cerevisiae mec2-1 strain, stronger effect = higher value. An outline of the steps: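 Using mec2-1 yeast: add compound, measure growth, express inhibition versus vehicle-treated cultures.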
A short description of assay [3]: NCI Yeast Anticancer Drug Screen. Data for the sgs1 mgt1 strain (AID 161).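 Note: 0% = growth of cultures given vehicle only.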 Conditions: S. cerevisiae sgs1 mgt1 strain, stronger effect = higher value. An outline of the steps: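 Compounds are added to genetically altered yeast, and growth is compared with cultures given vehicle alone to give percent inhibition.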
Assay [4] in a line: NCI Yeast Anticancer Drug Screen. Data for the cln2 rad14 strain (AID 165).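 Note: 0% = growth equal to vehicle treated cultures.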 As to conditions: S. cerevisiae cln2 rad14 strain, stronger effect = higher value. An outline of the steps:
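Yeast strain cln2 rad14, bearing defects in cell cycle control and DNA repair, serves as the test system; values reflect growth inhibition compared with vehicle.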

Assay [5] can be described thus: NCI Yeast Anticancer Drug Screen. Data for the bub3 strain (AID 167). Conditions: S. cerevisiae bub3 mutant strain, stronger effect = higher value. Put shortly:
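Compounds were applied to a genetically altered yeast strain carrying a cell-cycle control defect. Growth inhibition was scored against vehicle-treated controls.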

A short description of assay [6]: NCI Yeast Anticancer Drug Screen. Data for the mlh1 rad18 strain (AID 175). Conditions: S. cerevisiae mlh1 rad18 strain growth inhibition, stronger effect = higher value. Put shortly:
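Steps: expose repair-defective yeast to compound; measure growth; express inhibition against vehicle-treated controls.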

Setting [7] is: at 5.0 µM (retest, dose inferred, filed as 0.5).
[8] abbreviates: at 50.0 µM (retest, dose inferred, filed as 5.0).

Compounds without any hit were thinned out: in the full panel of roughly 79,000, 15% have a hit. A number with no mark means an inactive call. Activity calls are given as the source filed them. Cut-off read from the data, not from the text of the source: active = growth inhibition above about 70%; inactive = the rest.

Turning to `CCCCCCCCCCCCNCC#N`, the growth inhibition is 8% in assay [1] (setting [7]); 18% in assay [1] (setting [8]); 89.9% (active) in assay [1] (at 50.0 µM); 11% in assay [2] (setting [7]); 10% in assay [2] (setting [8]); 72.2% (active) in assay [2] (at 50.0 µM). Besides, the growth inhibition in assay [3] (setting [7]) was -2%; in assay [3] (setting [8]) it was 17%; in assay [3] (at 50.0 µM), 85.1% (active); in assay [4] (setting [7]), 0%; in assay [4] (setting [8]) it was 15%; in assay [4] (at 50.0 µM) it was 48.4%. Further, the growth inhibition in assay [5] (setting [7]) was 4%; in assay [5] (setting [8]) it was 52%; in assay [5] (at 50.0 µM), 83.5% (active); in assay [6] (setting [7]) it was 5%; in assay [6] (setting [8]) it was 29%; in assay [6] (at 50.0 µM) it was 93% (active).
Consider `CCOC(=O)C[n+]1c(C)sc2ccccc21`, for which the growth inhibition in assay [1] (setting [7]) is -4%; in assay [1] (setting [8]), 23%; in assay [1] (at 50.0 µM), 78.4% (active); in assay [2] (setting [7]), -3%; in assay [2] (setting [8]), 28%; in assay [2] (at 50.0 µM) it was 40.1%. Further, the growth inhibition in assay [3] (setting [7]) is 0%; in assay [3] (setting [8]) it was 54%; in assay [3] (at 50.0 µM) it was 37.6%; in assay [4] (setting [7]), -7%; in assay [4] (setting [8]), 18%; in assay [4] (at 50.0 µM) it was 17.6%. For the same compound, the growth inhibition was -6% in assay [5] (setting [7]); 15% in assay [5] (setting [8]); 39.6% in assay [5] (at 50.0 µM); -3% in assay [6] (setting [7]); 43% in assay [6] (setting [8]); 19.2% in assay [6] (at 50.0 µM).
As to `Clc1ccccc1C=Nc1cccc2ccccc12`, the growth inhibition was -10% in assay [1] (setting [7]); -24% in assay [1] (setting [8]); 22.4% in assay [1] (at 50.0 µM); -14% in assay [2] (setting [7]); -17% in assay [2] (setting [8]); 32.4% in assay [2] (at 50.0 µM). In addition, the growth inhibition in assay [3] (setting [7]) was -9%; in assay [3] (setting [8]), -1%; in assay [3] (at 50.0 µM), 27.1%; in assay [4] (setting [7]), 18%; in assay [4] (setting [8]) it was 8%; in assay [4] (at 50.0 µM) it was 13.9%. Further, the growth inhibition in assay [5] (setting [7]) was 13%; in assay [5] (setting [8]), -3%; in assay [5] (at 50.0 µM), 35.8%; in assay [6] (setting [7]), -33%; in assay [6] (setting [8]), -54%; in assay [6] (at 50.0 µM), 23.4%.
Consider `Cc1ccc(C(Cl)(c2ccc(C)cc2)c2ccc(C)cc2)cc1`, for which the growth inhibition in assay [1] (setting [7]) was 3%; in assay [1] (setting [8]), 90% (active); in assay [1] (at 50.0 µM), 67.5%; in assay [2] (setting [7]) it was 39%; in assay [2] (setting [8]), 93% (active); in assay [2] (at 50.0 µM), 93.1% (active). Also, the growth inhibition was -3% in assay [3] (setting [7]); 93% (active) in assay [3] (setting [8]); 97.5% (active) in assay [3] (at 50.0 µM); -2% in assay [4] (setting [7]); 90% (active) in assay [4] (setting [8]); 94.5% (active) in assay [4] (at 50.0 µM). Further, the growth inhibition was 87% (active) in assay [5] (setting [7]); 92% (active) in assay [5] (setting [8]); 97.2% (active) in assay [5] (at 50.0 µM); 11% in assay [6] (setting [7]); 91% (active) in assay [6] (setting [8]); 92.2% (active) in assay [6] (at 50.0 µM).
As for `O=C(CC(c1ccccc1)N1CCCCC1)OC1c2ccccc2-c2ccccc21` (stereo not given), the growth inhibition in assay [1] (setting [7]) is -2%; in assay [1] (setting [8]), 28%; in assay [1] (at 50.0 µM), 70.1% (active); in assay [2] (setting [7]), 17%; in assay [2] (setting [8]), 43%; in assay [2] (at 50.0 µM), 9.35%. For the same compound, the growth inhibition in assay [3] (setting [7]) is 30%; in assay [3] (setting [8]) it was 54%; in assay [3] (at 50.0 µM), 55.8%; in assay [4] (setting [7]), 0%; in assay [4] (setting [8]), 23%; in assay [4] (at 50.0 µM), 54.1%. The growth inhibition in assay [5] (setting [7]) is -1%; in assay [5] (setting [8]) it was 24%; in assay [5] (at 50.0 µM), 70%; in assay [6] (setting [7]), 35%; in assay [6] (setting [8]) it was 56%; in assay [6] (at 50.0 µM), 55.8%.
Turning to `OC(Cn1cncn1)(Cn1cncn1)c1ccc(Cl)cc1Cl`, the growth inhibition was 66% in assay [1] (setting [7]); 65% in assay [1] (setting [8]); 62.6% in assay [1] (at 50.0 µM); 62% in assay [2] (setting [7]); 59% in assay [2] (setting [8]); 54.5% in assay [2] (at 50.0 µM). Moreover, the growth inhibition in assay [3] (setting [7]) was 38%; in assay [3] (setting [8]), 65%; in assay [3] (at 50.0 µM) it was 63.2%; in assay [4] (setting [7]) it was 71% (active); in assay [4] (setting [8]) it was 77% (active); in assay [4] (at 50.0 µM), 60.8%. Also, the growth inhibition in assay [5] (setting [7]) is 65%; in assay [5] (setting [8]) it was 74% (active); in assay [5] (at 50.0 µM), 56.7%; in assay [6] (setting [7]), 75% (active); in assay [6] (setting [8]), 81% (active); in assay [6] (at 50.0 µM) it was 48.2%.
`CCN(CC)CCOC(=O)Nc1cc(Cl)cc(Cl)c1`: the growth inhibition is 50% in assay [1] (setting [7]); 68% in assay [1] (setting [8]); 71% (active) in assay [1] (at 50.0 µM); 37% in assay [2] (setting [7]); 60% in assay [2] (setting [8]); 47.1% in assay [2] (at 50.0 µM). Further, the growth inhibition is 52% in assay [3] (setting [7]); 87% (active) in assay [3] (setting [8]); 68.5% in assay [3] (at 50.0 µM); 36% in assay [4] (setting [7]); 62% in assay [4] (setting [8]); 58.2% in assay [4] (at 50.0 µM). The growth inhibition in assay [5] (setting [7]) is 47%; in assay [5] (setting [8]), 69%; in assay [5] (at 50.0 µM) it was 61.2%; in assay [6] (setting [7]) it was 59%; in assay [6] (setting [8]) it was 86% (active); in assay [6] (at 50.0 µM), 54.8%.
`CCC1([N+](=O)[O-])COC(c2ccc3c(c2)OCO3)OC1` (stereo not given): the growth inhibition was -9% in assay [1] (setting [7]); -11% in assay [1] (setting [8]); -1.7% in assay [1] (at 50.0 µM); -14% in assay [2] (setting [7]); -1% in assay [2] (setting [8]); -3.15% in assay [2] (at 50.0 µM). In addition, the growth inhibition in assay [3] (setting [7]) was -1%; in assay [3] (setting [8]), -47%; in assay [3] (at 50.0 µM), 11.7%; in assay [4] (setting [7]), 10%; in assay [4] (setting [8]), 21%; in assay [4] (at 50.0 µM), -1.9%. Also, the growth inhibition in assay [5] (setting [7]) is 14%; in assay [5] (setting [8]) it was -23%; in assay [5] (at 50.0 µM), 3.35%; in assay [6] (setting [7]), -18%; in assay [6] (setting [8]), -6%; in assay [6] (at 50.0 µM), 4.45%.
On to `COc1cc(C2c3cc4c(cc3[C@@H](Nc3cccc(O)c3)C3COC(=O)[C@H]23)OCO4)cc(OC)c1O` (stereo not given in full), for which the growth inhibition in assay [1] (setting [7]) is 96% (active); in assay [1] (setting [8]), 97% (active); in assay [1] (at 50.0 µM), 85% (active); in assay [2] (setting [7]) it was 96% (active); in assay [2] (setting [8]), 98% (active); in assay [2] (at 50.0 µM), 90.7% (active). Further, the growth inhibition in assay [3] (setting [7]) is 28%; in assay [3] (setting [8]), 97% (active); in assay [3] (at 50.0 µM), 88.5% (active); in assay [4] (setting [7]) it was 33%; in assay [4] (setting [8]) it was 90% (active); in assay [4] (at 50.0 µM) it was 88.8% (active). Besides, the growth inhibition was 21% in assay [5] (setting [7]); 93% (active) in assay [5] (setting [8]); 87.7% (active) in assay [5] (at 50.0 µM); 94% (active) in assay [6] (setting [7]); 97% (active) in assay [6] (setting [8]); 87% (active) in assay [6] (at 50.0 µM).
For the compound `Cn1cc(-c2c3c(cc4c2OCO4)OCO3)c2ccccc21`, the growth inhibition was 4% in assay [1] (setting [7]); 99% (active) in assay [1] (setting [8]); 99.2% (active) in assay [1] (at 50.0 µM); -3% in assay [2] (setting [7]); 98% (active) in assay [2] (setting [8]); 99.2% (active) in assay [2] (at 50.0 µM). In addition, the growth inhibition in assay [3] (setting [7]) was 2%; in assay [3] (setting [8]) it was 99% (active); in assay [3] (at 50.0 µM) it was 99.3% (active); in assay [4] (setting [7]), -9%; in assay [4] (setting [8]), 96% (active); in assay [4] (at 50.0 µM) it was 98.8% (active). In addition, the growth inhibition in assay [5] (setting [7]) is -2%; in assay [5] (setting [8]) it was 99% (active); in assay [5] (at 50.0 µM), 99.2% (active); in assay [6] (setting [7]), -1%; in assay [6] (setting [8]) it was 99% (active); in assay [6] (at 50.0 µM), 99.3% (active).
